# Measured values published in PubChem BioAssay (NCATS).
# Inconclusive results are not listed. A number with no mark means an inactive call. The source made the active and inactive calls. The call rests on the fitted dose curve; in most records, active means well fitted cell-killing curve with a large enough effect; inconclusive means small, poorly fitted or top-dose-only effect; inactive means flat fitted curve, though single readings scatter.
# Assay: HepG2 cells viability qHTS for Zika virus inhibitors (AID 1347168)
# Details: Zika counter-screen; series mostly up to 45.9 µM; activity change, negative = cytotoxicity: at the top concentration
# Excerpt: Avindra Nath, Ph.D., National Institute of Neurological Disorders and Stroke (NINDS), Bethesda, MD
# Radhakrishnan Padmanabhan, Ph.D., Georgetown University (GU), Washington D.C.
# Zika Virus causes congenital defects, including microcephaly and is associated with Guillain-Barre syndrome, eningoencephalitis and myelitis in infected adult. […] Using a target-based approach, we hope to establish a screening paradigm to uncover novel, cell-active NS2B-NS3 protease (Zika Virus) specific inhibitors from NCATS' collection of small molecules using qHTS.
# Four assay panel was created to identify potential Zika Virus inhibitors. Namely, (1) GU unlinked NS2B-NS3 AMC tagged protease qHTS, (2) GU unlinked NS2B-NS3 Rhodamine tagged protease qHTS, (3) NINDS linked NS2B-NS3 AMC tagged protease qHTS, (4) NINDS linked NS2B-NS3 Rhodamine tagged protease qHTS. Identified inhibitors were screened against the Vero and HepG2 cell viability assays using CellTiter Glo to exclude cytotoxic compounds.
# Early Translation Branch (ETB)
# National Center for Advancing Translational Sciences (NCATS), Rockville, MD
# National Institute of Health (NIH), Bethesda, Maryland
# Vero and HepG2 Cell Viability Assay:
# Vero and HepG2 cell cytotoxicity were determined using a luminescent readout with CellTiter Glo reagent (Promega, Madison, WI), which is based on measuring the ATP content within cells. Briefly, 4 microL of Vero or HepG2 cells at 2.5 x 10^5 cells/mL in DMEM containing 4% FBS were dispensed into 1536-well solid bottom tissue treated white plate using a Multidrop Combi dispenser (Thermo Scientific). Plates were incubated at 37 degrees C, 95% humidity, and 5% CO2 overnight to allow for cell attachment. Compounds were dissolved in DMSO at different concentrations and transferred via pintool (Wako Automation), for a final concentration of 0.029 µM - 57 microM. Plates were again incubated for 24 to 48 hours, followed by a 2 microL addition of CellTiter Glo. Finally, plates were incubated for 30 minutes at 37 degrees C and 5% CO2 before being read on a ViewLux (Perkin Elmer) for luminescence.
# On the % scale 0 is the no-effect control and ±100 the full control effect.
Compound,"activity change, negative = cytotoxicity",outcome
COCC(=O)NCC=Cc1ccc2ncnc(Nc3ccc(Oc4ccc(C)nc4)c(C)c3)c2c1,-14.2%,
CCCc1nc2c(C)cc(-c3nc4ccccc4n3C)cc2n1Cc1ccc(-c2ccccc2C(=O)O)cc1,5.4%,
CCN(CC)CCCC(C)Nc1ccnc2cc(Cl)ccc12 (stereo not given),-13.5%,
CCn1cc(C(=O)O)c(=O)c2cc(F)c(N3CCNC(C)C3)c(F)c21 (stereo not given),,inactive
Cc1[nH]c(=O)c(C#N)cc1-c1ccc2nccn2c1,4.07%,
CC(C)c1onc(-c2c(Cl)cccc2Cl)c1COc1ccc(/C=C/c2cccc(C(=O)O)c2)c(Cl)c1,16.5%,
CC(C)(Sc1ccc(CCN(CCCCC2CCCCC2)C(=O)NC2CCCCC2)cc1)C(=O)O,,inactive
Cc1[nH]c(=O)c(C#N)cc1-c1ccncc1,6.7%,
O=C(C1CC1)N1CC[C@@H](Cn2c(-c3ccc(-c4ccc5occc5c4)cc3)nc3cnccc32)C1,-1.95%,
O=c1n(CCCN2CCN(c3cccc(Cl)c3)CC2)nc2ccccn12,-8.32%,
COc1ccc(-c2ccc3c(N4CCOCC4)nc(N4C[C@@H](C)O[C@@H](C)C4)nc3n2)cc1CO,2.16%,
Cc1cc(SCc2sc(-c3ccc(C(F)(F)F)cc3)nc2C)ccc1OCC(=O)O,,inactive
Cn1cnc([N+](=O)[O-])c1Sc1ncnc2nc[nH]c12,-18.7% [at 91.6 µM],
CCCCNc1cc(C(=O)O)cc(S(N)(=O)=O)c1Oc1ccccc1,7.58%,
COc1ccccc1-c1cccc(-c2c(O)c3cc(C#N)c(Cl)cc3[nH]c2=O)c1,-7.54%,
